Compound activity from PubChem BioAssay.
Only some compounds are listed: those with a hit (about 19% of all), similar ones and a draw of the others.
IL-1B inflam inh – blocks inflammasome-driven IL-1 beta release | THP-1 LPS/ATP IL-1B secretion, AlphaLISA, 16 h; stronger effect = lower value | activity change, % at 57.5 µM | hit rate 4.7% among 360,000 | AID 743279; in the data active = activity change below about -50%; inconclusive = mostly about -30% to -49%
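THP-1 cells pretreated 1 hr with compounds (up to 57.5 uM final), then stimulated with LPS (250 ng/mL final) plus ATP (1.25 mM final); secreted IL-1B measured by AlphaLISA after 16 hr, decreased signal indicating inhibition.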
DT40 TDP1 CPT – DT40-hTDP1 cell growth loss with CPT; chicken DT40 Tdp1-/-;hTDP1 cells + 20 nM CPT, ATP luminescence, 48 h; hit rate 12% among 420,000; Potency, µM (highest dose often 46.2 µM), usual class: inhibitors; note: nearly all actives have a fitted effect of over 55% in size
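Cell growth measured by CellTiter-Glo luminescence after a minimum 48 h, 37 C compound exposure with 20 nM CPT in Tdp1-knockout DT40 cells stably expressing hTDP1, seeded 400/well; qHTS titration format.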
HT1080 IDH1KD tx – toxicity to HT-1080 IDH1 knockdown cells (counter line); HT-1080 IDH1 knockdown viability, ATP luminescence, 48 h; Potency, µM (titrated, usually from 46.1 µM), usual class: cytotoxic; hit rate 2% among 360,000
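Cytotoxicity counter-line: IDH1KD HT-1080, 48 h, CellTiter-Glo. Curves classed by r2, magnitude and activity.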
HT1080-NT tox – kills 2HG-producing HT-1080-NT fibrosarcoma cells; HT-1080-NT fibrosarcoma viability, CellTiter-Glo ATP luminescence, 48 h; hit rate 1.6% among 360,000; Potency, µM (doses to about 46.1 µM), usual class: cytotoxic;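 note: NT is the 2HG producing partner of a matched IDH1 knockdown line; nearly all actives have a fitted effect of over 55% in size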
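750 cells/well, RPMI + 5% FBS; 2 h settle, compound pin-transfer, 48 h at 37 degrees C. CellTiter-Glo 10 min RT, luminescence. Normalized to DMSO and media-only wells.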
ELG1 DNA repair – ELG1-dependent DNA repair inhibition. HEK293T ELG1-luciferase reporter, luminescence, 16 h; DNA damage induced by 5-fluorouridine. Potency, µM (doses to about 46.1 µM), actives largely listed as inhibitors. hit rate 2.3% among 330,000; note: nearly all actives have a fitted effect of over 55% in size
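Step one: seed 2,000 cells per well. Step two: pin-transfer compound or DMSO alongside 5-fluorouridine. Step three: incubate 16 hr, 37 °C, 5% CO2. Step four: add ONE-Glo, wait 30 min, read luminescence.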
TDP1 cell noCPT – qHTS for Inhibitors of human tyrosyl-DNA phosphodiesterase 1 (TDP1): qHTS in cells in absence of CPT. DT40 Tdp1-/- hTDP1 cells, no CPT, ATP luminescence, 48 h. Potency, µM (series often up to 46.2 µM), usual class: inhibitors. hit rate 15% among 420,000; note: nearly all actives have a fitted effect of over 55% in size
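Chicken DT40 Tdp1-/- cells stably complemented with human TDP1 were seeded at 400 cells/well with DMSO in place of 20 nM camptothecin. After compound pinning, cells grew at least 48 hr at 37 °C; viability read by CellTiter-Glo luminescence.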
Numbers stand for hits; i = inactive; ? = inconclusive; nt = no result shown. Unless noted, calls come from the whole dose curve; as a rule, active = well fitted curve in the direction sought with a large enough effect; inconclusive = small, poorly fitted or top-dose-only effect, or another doubt; inactive = no such curve, though single readings can be large; an effect the other way counts as inactive or inconclusive.

SMILES	IL-1B inflam inh	DT40 TDP1 CPT	HT1080 IDH1KD tx	HT1080-NT tox	ELG1 DNA repair	TDP1 cell noCPT
CCN(CC)S(=O)(=O)c1ccc(NN)nc1	i	21µM	?	i	?	?
CN(CCc1ccccc1)C(C(=O)Nc1ccc2c(c1)OCCO2)c1ccnc2ccccc12 (stereo not drawn)	i	?	?	?	nt	?
CCCCn1c(N2CCC(Cc3ccccc3)CC2)nc2c1c(=O)[nH]c(=O)n2C	?	23µM	?	?	?	21µM
Cc1ccc(N2CCN(C(=O)c3ccc4c(Cl)c5c(nc4c3)CCCC5)CC2)c(C)c1	nt	i	nt	nt	nt	i
COc1cc(C(CCN2CCCCC2)c2c(OC)cc(OC)c3c(C)cc(=O)oc23)cc(OC)c1OC (stereo not drawn)	i	10µM	i	i	?	10µM
CCCCCc1ccc(-c2cn(CC3CCCCC3)nn2)cc1	i	?	i	i	i	8.91µM
CCOC(=O)c1[nH]c(C)c(C(=O)N2CCc3ccccc32)c1C	i	0.82µM	1µM	?	i	0.92µM
CC(C)(C)c1ccc(-c2nnc(-c3ccccc3NC(=O)c3cccc(C(F)(F)F)c3)o2)cc1	nt	i	nt	nt	nt	i
CCOCCCNC(=O)c1c(NC(=O)c2cc(=O)c3cc(C)c(C)cc3o2)sc2c1CCC2	nt	i	nt	nt	nt	?
CCOC(=O)Cc1csc(NC(=O)NC2(C(F)(F)F)Oc3cc(Cl)c(Cl)cc3O2)n1	i	23.1µM	i	?	i	?
COC(=O)CC1(C(=O)OC)Oc2ccc(Br)cc2C(=O)N1c1cc(Cl)cc(Cl)c1 (stereo not drawn)	i	?	i	?	?	?
COc1ccc([C@H]2CC(=O)C=C(c3ccccc3)C2)cc1OC	?	?	i	i	?	?
Cc1cccc2sc(NC(=O)CCNS(=O)(=O)c3cccc4nonc34)nc12	?	?	i	i	?	18µM
O=C1CC2(CCCC2)C(=O)N1CN1CCN(S(=O)(=O)c2cc(F)ccc2F)CC1	i	i	i	i	nt	i
Cc1ccc(C)c(N2CCN(S(=O)(=O)c3ccc(-c4cnc(C5CC5)o4)cc3)CC2)c1	nt	15µM	nt	nt	nt	9.2µM
CC(Sc1nnc(Cc2cccs2)n1C1CCCCC1)C(=O)NCc1ccco1 (stereo not drawn)	i	14.6µM	i	i	i	14.6µM
CCOc1ccccc1OCCCC(=O)Nc1nc2ccccc2[nH]1	i	i	i	i	?	i
S=C(NCc1ccccc1)N1CCN(c2cccc(Cl)c2)CC1	-72	i	i	i	?	?
CN(C)CCSc1nc(N)c2c3c(sc2n1)CN(C)CC3	i	?	i	i	i	?
CC(C(=O)N1CCCCC1)n1ncn2cccc2c1=O (stereo not drawn)	i	i	i	i	i	i
CC1(C(=O)NS(=O)(=O)c2ccc(Cl)cc2)CCN1C(=O)CC1CC1 (stereo not drawn)	i	i	i	i	nt	i
NNC(=O)c1oc2nc(-c3ccccc3)cc(-c3ccccc3)c2c1N	i	i	i	i	16.4µM	?
N#Cc1ccccc1-c1cncnc1NCc1cccnc1	nt	i	nt	nt	nt	i
O=c1cc(O)n(-c2ccccc2)c(=S)[nH]1	i	20.6µM	i	i	i	?
CCn1c(SCc2cccc(Br)c2)nnc1-c1nonc1NC(C)=O	nt	18µM	nt	nt	nt	23µM
SMILES	IL-1B inflam inh	DT40 TDP1 CPT	HT1080 IDH1KD tx	HT1080-NT tox	ELG1 DNA repair	TDP1 cell noCPT
COc1cc2c(cc1OC)CN(c1nc(CN3CCCCC3)nc3sc4c(c13)CCCC4)CC2	i	?	i	i	23.1µM	?
O=C(Cc1c[nH]c2ccccc12)NCc1ccc2c(c1)OCO2	i	i	i	i	12µM	?
CCOc1ccc2oc(C(=O)NNC(=O)c3ccccc3O)c(C)c2c1	i	?	i	?	i	26µM
CCOC(=O)c1c(C)[nH]c(C)c1S(=O)(=O)N1CCCC(C(=O)Nc2ccc(OC)c(OC)c2)C1 (stereo not drawn)	nt	i	nt	nt	nt	i
COc1ccc(CN(CC(O)COc2cccc3[nH]cc(C)c23)C(C)(C)C)cc1 (stereo not drawn)	i	?	i	i	i	?
CCOc1ccccc1/C=N/Nc1cc(C)nc2ccc(C)cc12	i	i	i	i	?	i
N=C(N)SCc1ccc(Cl)cc1Cl	-101	23µM	i	i	10µM	18µM
CCCCn1cc(S(=O)(=O)c2cc(C)ccc2C)c(=O)c2cc(F)c(N3CCC(C)CC3)cc21	nt	?	nt	nt	nt	i
O=C(Cn1c(=O)oc2cc(S(=O)(=O)N3CCCC3)ccc21)NCc1ccc(Cl)cc1	nt	16µM	nt	nt	nt	21µM
Cc1ccnc(N2CCCC(C(=O)Nc3cccc(C)c3C)C2)n1 (stereo not drawn)	i	i	i	i	i	i
Cc1cccc(S(=O)Cc2ccc(C(=O)N3CCN(C(=O)c4ccco4)CC3)o2)c1 (stereo not drawn)	i	i	i	i	i	i
CCOC(=O)c1c(CS(=O)(=O)c2ccccc2)n(C)c2cc(Br)c(O)cc12	i	?	i	i	?	?
CCCCCc1c(-c2cccc(OC)c2)ncn1CCc1ccccc1OC	-86	8.2µM	?	21µM	nt	7.3µM
CCC(=O)N1c2ccccc2CC1C(=O)NCc1ccc(CC)cc1 (stereo not drawn)	nt	i	nt	nt	nt	i
COc1ccc(N(CC(=O)N2CCOCC2)S(C)(=O)=O)cc1Cl	i	i	i	i	i	i
COc1ccccc1-c1csc(C(NC(C)=O)c2ccccc2)n1 (stereo not drawn)	i	i	i	i	nt	i
COc1nc(Nc2cccc(C)c2)nc(N2CCCCC2)n1	i	18µM	i	i	i	16µM
O=C(NCc1ccc2c(c1)OCO2)c1c(F)c(F)c(F)c(F)c1F	-65	i	i	i	i	i
CCOc1ccc(-c2nc(C#N)c(NCc3ccc4c(c3)OCO4)o2)cc1	i	?	i	i	?	15µM
CCCC(c1nnnn1CC1CCCO1)N1CCN(c2cc(Cl)ccc2C)CC1 (stereo not drawn)	i	?	i	i	i	?
